Experimental data published in PubChem BioAssay (NCI).
Compounds without any hit were thinned out: in the full panel of roughly 79,000, 15% have a hit. Rule as the data show it: active = growth inhibition above about 70%; inactive = the rest.

Legend:
[1] = NCI Yeast Anticancer Drug Screen. Data for the rad50 strain (AID 155);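 also: 0% = growth of vehicle-only cultures of the same strain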; conditions: S. cerevisiae rad50 strain growth inhibition; at 50.0 µM; active compounds read high
How it was run: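 Growth of the mutant yeast was measured after compound exposure and referenced to vehicle-treated cultures.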

[2] = NCI Yeast Anticancer Drug Screen. Data for the mec2-1 strain (AID 157); conditions: S. cerevisiae mec2-1 strain, at 50.0 µM, active compounds read high
How it was run: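 Test agents were screened against the mec2-1 yeast strain, with defined DNA repair or cell cycle alteration. Growth was scored as inhibition against vehicle-only controls.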

[3] = NCI Yeast Anticancer Drug Screen. Data for the sgs1 mgt1 strain (AID 161);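 also: 0% = growth of cultures given vehicle only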; conditions: S. cerevisiae sgs1 mgt1 strain, at 50.0 µM, active compounds read high
How it was run: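 Test agents were incubated with a DNA-repair-mutant yeast strain. Growth was then read and compared against vehicle-treated controls.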

[4] = NCI Yeast Anticancer Drug Screen. Data for the cln2 rad14 strain (AID 165);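 also: 0% = growth equal to vehicle treated cultures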; conditions: S. cerevisiae cln2 rad14 strain, at 50.0 µM, active compounds read high
How it was run: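 Growth of compound-exposed yeast (cln2 rad14 genotype) measured and expressed as inhibition relative to vehicle.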

[5] = NCI Yeast Anticancer Drug Screen. Data for the bub3 strain (AID 167); conditions: S. cerevisiae bub3 mutant strain, at 50.0 µM, active compounds read high
How it was run: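 Whole-cell yeast assay. The mutant strain was incubated with compounds, and growth inhibition was determined by comparison with vehicle-treated cells.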

[6] = NCI Yeast Anticancer Drug Screen. Data for the mlh1 rad18 strain (AID 175); conditions: S. cerevisiae mlh1 rad18 strain growth inhibition; at 50.0 µM; active compounds read high
How it was run: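 In this whole-cell yeast screen, a strain with altered DNA damage repair is challenged with compound, and its growth is measured against matched vehicle-treated controls.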

Measured: growth inhibition

C[N+]1(CCCl)CCc2ccc([N+](=O)[O-])cc2C1 (stereo unspecified)
inactive: [1] -36.9% | [2] -35.5% | [3] 6.95% | [4] 0.8% | [5] 9.3% | [6] -13.8%

CCN(CC)CC#N
inactive: [1] 3.8% | [2] -2.75% | [3] -6.4% | [4] -0.25% | [5] 3.45% | [6] -0.7%

O=C(O)C(F)(F)C(F)(Cl)C(F)(F)C(F)(Cl)C(F)(F)Cl (stereo unspecified) (tested in a mixture with another compound)
inactive: [1] -7.65% | [2] -12.8% | [3] -12.7% | [4] -28.2% | [5] 1.1% | [6] -6.2%

O=C1CCN(C2(c3ccccc3)CCCCC2)CC1
inactive: [1] 3.85% | [2] -4.1% | [3] 3.55% | [4] -5.1% | [5] -8.85% | [6] -1.35%

CC1(c2ccccc2)CC12C(=O)NC(=O)NC2=O (stereo unspecified)
inactive: [1] -69.1% | [2] -22.6% | [3] -18.9% | [4] -8.75% | [5] -27.7% | [6] -20.9%

O=C(O)C1C2Cc3ccccc3C1c1ccccc12 (stereo unspecified)
inactive: [1] -1.6% | [2] -7.55% | [3] 0.95% | [4] 0.6% | [5] -13.7% | [6] -10%

C[n+]1ccc(/C=C\c2ccc(N(CCCl)CCCl)cc2)c2ccccc21
inactive: [1] 4.8% | [2] 15.9% | [3] 4% | [4] 24.1% | [5] 15.4% | [6] 18.6%

O=C1NCC2C3CCC(O3)C12 (stereo unspecified)
inactive: [1] -6.3% | [2] -16.1% | [3] 7.95% | [4] -10.2% | [5] -17.4% | [6] -12.1%

CCOC(=O)C[Se]CC(=O)OCC
inactive: [1] -8.65% | [2] 11.2% | [3] 11.2% | [4] -14.2% | [5] 43.8% | [6] 28.3%

O=C1NC(=O)C2(CCOCC2)C(=O)N1
inactive: [1] -5.15% | [2] 3.3% | [3] -19.1% | [4] -18.4% | [5] -17.5% | [6] 0.15%

c1ccc(N2CCN(c3ccccc3)CC2)cc1
inactive: [1] -31.7% | [2] -8.35% | [3] -1.15% | [4] -57.5% | [5] 37.8% | [6] 13.8%

C[C@@]1(C(=O)c2ccccc2)N(c2ccccc2)[C@@]1(C)C(=O)c1ccccc1
inactive: [1] 8.9% | [2] 8.3% | [3] 4.35% | [4] 21.8% | [5] 16.1% | [6] 32.4%

COc1c2occc2c(CCl)c2ccc(=O)oc12
inactive: [1] 26.6% | [2] 11.2% | [3] 14.3% | [4] 24.4% | [5] 5.8% | [6] 28.1%

O=C(O)C(CP(=O)(O)O)=C(Cl)Cl
inactive: [1] -21.4% | [2] 12.3% | [3] -13.9% | [4] -8.95% | [5] -6.15% | [6] -9.75%

C1CCC(NC2CCCC2)CC1
inactive: [1] 18% | [2] 47.1% | [3] 32.6% | [4] 59% | [5] 12.4% | [6] 13.1%

N[C@@H]1CCCC[C@@H]1N.O=P([O-])([O-])CN(CP(=O)([O-])[O-])CP(=O)([O-])[O-].[Pt+2]
inactive: [1] -5.05% | [2] -6.4% | [3] -10.2% | [4] 14.9% | [5] -0.1% | [6] -21.1%

CC(=O)OC1CC2(O)C(CCC3(C)C(c4ccc(=O)oc4)CCC32O)C2(C)CCC(O)C=C12 (stereo unspecified)
inactive: [1] 7.25% | [2] -11.4% | [3] -1.75% | [4] -1.75% | [5] -3.4% | [6] 14.8%

C[N+](C)(C)CC1CCCC(C[N+](C)(C)C)C1=NO (stereo unspecified)
inactive: [1] 24.9% | [2] 12.1% | [3] -4.85% | [4] 19.7% | [5] -1.5% | [6] 20.6%

O=C(c1ccccc1)P(C(=O)c1ccccc1)C(=O)c1ccccc1
inactive: [1] 10.9% | [2] -5.7% | [3] 8.2% | [4] -75.7% | [5] -0.05% | [6] -5.1%

CN1CCCC(C(=O)c2ccccc2)C1 (stereo unspecified)
inactive: [1] 0.45% | [2] -5.1% | [3] -0.3% | [4] -18.9% | [5] -4.95% | [6] 3.75%

CC(=O)O[C@H]1CC[C@]2(C)C3=C([C@@H](OO)C[C@H]2C1(C)C)[C@]1(C)CC[C@H]([C@H](C)CCCC(C)C)[C@@]1(C)CC3
inactive: [1] 13.1% | [2] 4.4% | [3] 14.7% | [4] 20.9% | [5] 8.45% | [6] 25.3%
